Inconclusive results are not listed. Activity calls are given as the source filed them. The calls were made as follows: active = hit-call score of the fitted dose curve at least 0.9, where 1 is the maximum; inconclusive = response in the unintended direction; inactive = score below 0.9.

Sequence of zebrafish Retinoid X Receptor beta (RXRb), rxrba (gene 30530) (Q7SYN5 whole entry, looked up): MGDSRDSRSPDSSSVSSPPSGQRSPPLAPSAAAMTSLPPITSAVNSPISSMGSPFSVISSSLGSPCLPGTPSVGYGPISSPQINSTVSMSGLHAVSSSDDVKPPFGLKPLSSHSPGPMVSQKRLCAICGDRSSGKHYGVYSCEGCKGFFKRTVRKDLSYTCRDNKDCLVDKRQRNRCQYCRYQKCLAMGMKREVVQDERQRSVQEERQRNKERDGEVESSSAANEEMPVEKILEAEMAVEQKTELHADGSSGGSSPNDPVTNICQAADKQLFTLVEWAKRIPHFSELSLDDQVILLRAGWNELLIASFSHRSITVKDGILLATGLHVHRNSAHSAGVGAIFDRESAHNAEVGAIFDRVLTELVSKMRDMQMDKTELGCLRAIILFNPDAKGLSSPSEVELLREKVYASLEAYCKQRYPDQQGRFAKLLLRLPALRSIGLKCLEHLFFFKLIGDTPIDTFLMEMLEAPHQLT

The assay concerns the target zebrafish Retinoid X Receptor beta (RXRb), rxrba (gene 30530) (UniProt Q7SYN5). Put plainly: ATG_zfRXRb_EcoTox2: Attagene TRANS-FACTORIAL EcoTox-2 HepG2 Assay for zebrafish Retinoid X Receptor beta (RXRb). The method, then:
ATG_EcoTox2 is a cell-based, multiplexed assay created by modifying the existing Attagene TRANS-FACTORIAL system to include a panel of nuclear receptors from some or all the following species: human (Homo sapiens), african clawed frog (Xenopus laevis), rainbow trout (Oncorhynchus mykiss), japanese medaka (Oryzias latipes), and zebrafish (Danio rerio). The ECOTOX2-FACTORIAL format uses HepG2, a human liver cell line, with measurements taken at 24 hours after chemical dosing in a 24-well plate. ATG_zfRXRb_EcoTox2 is one of 29 assay components calculated in the ATG_EcoTox2 assay. It is designed to make measurements of mRNA induction, a form of inducible reporter, as detected with fluorescence intensity signals by Reverse transcription polymerase chain reaction (RT-PCR) and Capillary electrophoresis technology.The assay endpoint ATG_zfRXRb_EcoTox2 was analyzed in the positive analysis fitting direction relative to DMSO as the negative control and baseline of activity. Using a type of inducible reporter, measures of mRNA for gain-of-signal activity can be used to understand the reporter gene at the transcription factor-level as they relate to the gene RXRb. Furthermore, this assay endpoint can be referred to as a primary readout, because this assay has produced multiple assay endpoints where this one serves a reporter gene function. To generalize the intended target to other relatable targets, this assay endpoint is annotated to the nuclear receptor intended target family, where the subfamily is non-steroidal.
Human liver HepG2 cells are transiently transfected with multiple reporter transcription units (MRTUs) in 6-well plates using FuGene 6 reagent (Roche; 3 ml FuGene/1 mg DNA). The MRTU constructs are regulated by a cis-regulating element (promoter). Each RTU expresses a GAL4-UAS that regulates the transcription of a nearby target reporter gene sequence. A major difference between the CIS and TRANS system is that in CIS activities of endogenous TFs are measured, whereas the TRANS assay evaluates changes in activities of exogenous, chimeric NR-Gal4 proteins. […] At the end of 24 hour incubation, total RNA was isolated using TriZol reagent (Invitrogen). The isolated RNA is then reverse-transcribed using oligo(dT) primer and Mo-MLV reverse transcriptase (Invitrogen) with DNAse I (Ambion) treatment for 30 min. The one-tenth of the produced cDNA was amplified by PCR using Taq DNA polymerase (Invitrogen) and two reporter sequence-specific primers. The PCR products were fluorescently labeled by primer extension with 6-arboxyfluorescein (6-FAM) 5'-labeled reporter sequence-specific primer (2 min at 95 C, 20 s at 68 C and 10 min at 72 C) and these products were digested with 5U of HpaI (New England Biolabs) for 2h at 37 C. The fragments were purified using Qiaquick PCR columns (Qiagen), analyzed on an ABI 3130xL genetic analyzer (Applied Biosystems) with peak positions identified by using a set of X-rhodamine (ROX)-labeled MapMarker1000 molecular weight standards (BioVentures). The raw capillary electrophoresis data was processed using Attagraph software (Attagene).
Turning to `C[C@@H]1C[C@H]2[C@@H]3CCC4=CC(=O)C=C[C@]4(C)[C@@]3(F)[C@@H](O)C[C@]2(C)[C@@]1(O)C(=O)COP(=O)(O)O`, the molecule was classed as inactive. With `CC(C)(Oc1ccc(Cl)cc1)C(=O)O`, the call was inactive. As to `Cc1ccc(C)c(OCCCC(C)(C)C(=O)O)c1`, the result was inactive. With `C=C(c1ccc(C(=O)O)cc1)c1cc2c(cc1C)C(C)(C)CCC2(C)C`, the AC50 (in general, the concentration giving half of the maximal activity seen) is 597 nM (active).

Turning to `CC(C)(Oc1ccc(C2CC2(Cl)Cl)cc1)C(=O)O` (stereo not given), the result was inactive. On to `C[C@]12C=CC(=O)C=C1CC[C@@H]1[C@@H]2C(=O)C[C@@]2(C)[C@H]1CC[C@]2(O)C(=O)CO`, for which the molecule was classed as inactive.

In the case of `Cc1c(C)c2c(c(C)c1O)CCC(C)(COc1ccc(CC3SC(=O)NC3=O)cc1)O2` (stereo not given), the outcome was inactive. Regarding `CC(c1cc2ccccc2s1)N(O)C(N)=O` (stereo not given), the molecule was called inactive. `Cc1cccc(Nc2cc(Cl)nc(SCC(=O)O)n2)c1C`: the result was inactive. On the same count and under the same terms, under `CC(C)(Oc1ccc(CCNC(=O)c2ccc(Cl)cc2)cc1)C(=O)O` stands “inactive”.

These data come from PubChem BioAssay AID2284358 (EPA ToxCast).
